From PubChem
This is a sample that favours compounds with a hit; in the whole collection about 19% have one here.
KB-V1 MDR tox = qHTS assay for MDR1-selective chemotherapeutics: Primary screen using the drug-selected MDR subline cells KB-V1; Potency, µM (series often up to 46.1 µM), actives largely listed as cytotoxic; 3.4% of 400,000 active; KB-V1 MDR cells viability, CellTiter-Glo, 72 h; further: nearly all actives have a fitted effect of over 60% in size
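Readout: CellTiter-Glo luminescence, 10 min after addition. Cells: KB-V1 MDR subline, 72 h at 37 degrees C with compound. Analysis: corrected, normalized data fitted to concentration-effect curves.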
TDP1 cell noCPT = qHTS for Inhibitors of human tyrosyl-DNA phosphodiesterase 1 (TDP1): qHTS in cells in absence of CPT. DT40 Tdp1-/- hTDP1 cells, no CPT, ATP luminescence, 48 h. AID 686978, 2013. Potency, µM (highest dose often 46.2 µM), inactives show at the top dose activity change, negative = growth inhibition, actives largely listed as inhibitors. 15% of 420,000 active; further: nearly all actives have a fitted effect of over 55% in size
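Luminescent ATP content (CellTiter-Glo) served as the growth readout. Knockout chicken DT40 cells expressing human TDP1 were exposed to compounds without camptothecin for a minimum 48 hr at 37 °C.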
DT40 TDP1 CPT = qHTS for Inhibitors of human tyrosyl-DNA phosphodiesterase 1 (TDP1): qHTS in cells in presence of CPT; chicken DT40 Tdp1-/-;hTDP1 cells + 20 nM CPT, ATP luminescence, 48 h; 12% of 420,000 active; AID 686979, 2013; Potency, µM (highest dose often 46.2 µM), for the others: top-dose activity change, negative = growth inhibition, most hits filed as inhibitors; further: nearly all actives have a fitted effect of over 55% in size
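Chicken DT40 Tdp1-/- cells complemented with human TDP1, 400 cells/well, exposed to compounds plus 20 nM camptothecin for at least 48 h at 37 C; viability read as ATP content by CellTiter-Glo luminescence.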
HT1080 IDH1KD tx = qHTS for induction of synthetic lethality in tumor cells producing 2HG: qHTS for the HT-1080-IDH1KD cell line; HT-1080 IDH1 knockdown viability, ATP luminescence, 48 h; Potency, µM (titrated, usually from 46.1 µM), for the others: at the highest dose activity, negative = toxicity, most hits filed as cytotoxic; 2% of 360,000 active;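 further: 0% = DMSO wells and -100% = cell-free medium wells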
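After a 2 h attachment period, IDH1KD HT-1080 cells took pin-transferred compound for 48 h at 37 °C; ATP-based luminescence after 10 min room-temperature reagent incubation reported viability.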
HT1080NT lethal = qHTS for induction of synthetic lethality in tumor cells producing 2HG: qHTS for the HT-1080-NT fibrosarcoma cell line | Potency, µM (top dose mostly 46.1 µM), without a hit: at the top dose activity, negative = less viability, hits mostly cytotoxic | HT-1080-NT fibrosarcoma viability, CellTiter-Glo ATP luminescence, 48 h | 1.6% of 360,000 active | AID 686970, 2013;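 further: NT is the 2HG producing partner of a matched IDH1 knockdown line; 0% = DMSO-treated cells and -100% = media-only wells without cells; nearly all actives have a fitted effect of over 55% in size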
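Toxicity toward the 2HG-producing NT line was scored as %Activity, normalised to DMSO and no-cell wells, from CellTiter-Glo luminescence after 48 hours' treatment.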
KB-3-1 cytotox = qHTS assay for MDR1-selective chemotherapeutics: Primary screen using the parental adenocarcinoma cell KB-3-1; Potency, µM (highest dose often 46.1 µM), actives largely listed as cytotoxic; AID 1347075, 2019; KB-3-1 viability, CellTiter-Glo ATP luminescence, 72 h; 1.4% of 400,000 active; further: nearly all actives have a fitted effect of over 60% in size
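72 h, 37 °C compound treatment of KB-3-1 parental cells; CellTiter-Glo added, 10 min, luminescence read. Data corrected against DMSO-only plates and normalized before curve fitting.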
Starred values were filed as active, the others as inactive; i = inactive; ? = inconclusive; / = no result given; [ ] = dose if it differs, or a comment. The call rests on the fitted dose curve; in most records, active means well fitted curve in the direction sought with a large enough effect; inconclusive means small, poorly fitted or top-dose-only effect, or another doubt; inactive means no such curve, though single readings can be large; an effect the other way counts as inactive or inconclusive. Unless noted, on the % scale 0 is the no-effect control and ±100 the full control effect; potency means the concentration at half of the fitted maximal effect.

SMILES | KB-V1 MDR tox | TDP1 cell noCPT | DT40 TDP1 CPT | HT1080 IDH1KD tx | HT1080NT lethal | KB-3-1 cytotox
O=C(CN1CCN(S(=O)(=O)N2CCCCC2)CC1)Nc1ccc(Br)cc1 | ? | 16µM* | ? | 8% | -8% | i
CCOc1ccc(CCNc2ncnc3onc(-c4ccc(Cl)cc4)c23)cc1 | / | 8.2µM* | 9.2µM* | / | / | /
COc1cccc(CN(C)CC(=O)Nc2c(C)cccc2C(C)C)c1 | ? | ? | ? | -24% | -6% | ?
CN(CCCC1CCCC1)C(=O)CC1C(=O)NCCN1Cc1cccc(F)c1F (configuration not stated) | i | ? | ? | 2% | 5% | i
COc1ccc(-n2c(=O)c3ccccc3n(Cc3ccccc3C)c2=O)c(OC)c1 | i | ? | 21µM* | / | / | i
O=C(COc1ccccc1CNCc1ccccc1)Nc1ccccc1 | i | 18µM* | ? | 11µM* | ? | i
O=C(Nc1ccc2c(c1)OCO2)C1Cc2c(-c3ccc(Cl)cc3)ccnc2O1 (configuration not stated) | i | ? | ? | ? | 23µM* | i
COc1ccccc1/C=N\NC(=O)c1c(C)nc2ccc(Cl)cn12 | i | -22% | 1% | 9% | 13% | i
CNc1cc(-c2ccccc2C(F)(F)F)ncn1 | / | 1% | -2% | / | / | /
Cc1cccc2c1NC(=O)/C2=C\C(=O)c1cccs1 | ? | 4.6µM* | 4.6µM* | 16µM* | 18µM* | i
O=C(O)/C=C/C(=O)N1CCN(C(=O)/C=C/C(=O)O)CC1 | ? | -9% | 0% | 19% | 23% | i
Cc1cccc(N2CCN(C(=O)c3cccn3-c3nnc(N4CCCCC4)s3)CC2)c1C | i | 23µM* | 23µM* | / | / | i
Cc1cc(=O)oc2cc(O)c(N=Nc3ccccc3)cc12 | i | 12% | ? | -2% | 0% | i
COc1cccc(CN2CCC2(C)C(=O)Nc2cccc(NS(C)(=O)=O)c2)c1OC (configuration not stated) | i | 23µM* | 18µM* | 0% | -8% | i
COc1ccc(N(Cc2cc3cccc(C)c3[nH]c2=O)S(=O)(=O)c2ccc(OC)cc2)cc1 | i | ? | ? | 8% | 2% | ?
COc1ccc(/C=C2\C(=O)ON=C2c2ccccc2)cc1OC | i | ? | 26µM* | -1% | 2% | i
C=CCN1C(=O)N(c2ccc(F)cc2)C(=O)C1CC(=O)Nc1ccc(Cl)cc1 (configuration not stated) | i | -12% | 7% | -17% | 4% | i
CCOc1ccccc1C(=O)N(Cc1ccc(N(C)C)cc1)Cc1ccco1 | / | 16µM* | ? | / | / | /
Cc1ccc(CN2C(=O)C[C@@H](NC(=O)OCC3c4ccccc4-c4ccccc43)C/C=C\C2c2ccc(C)cc2)cc1 (some centres not stated) | i | ? | ? | -8% | -2% | i
CC(C)CNc1ncnc2c1ncn2[C@H]1CN(Cc2ccc(C(=O)O)cc2)C[C@@H](CO)O1 | i | 10% | 4% | 13% | 0% | i
COc1cc2ccc(C(C)=O)cc2cc1OC | i | -13% | 1% | -11% | -11% | i
CC1CN(S(=O)(=O)c2cc(C(=O)N3CCCCC3C)ccc2Cl)CC(C)O1 (configuration not stated) | i | 1.8µM* | -78% | -11% | -14% | i
COc1cccc(C2CC3(CC(C)(C)NC(=S)N3)Oc3cc(O)ccc32)c1 (configuration not stated) | i | 9.2µM* | 12µM* | 2% | -6% | ?
COc1ccc(C(CC(=O)N2CCCC(C)C2)c2c(OC)cc(OC)c3c(-c4ccccc4)cc(=O)oc23)cc1 (configuration not stated) | i | 15µM* | ? | -21% | 6% | ?
O=C(Nc1ccccc1C(=O)OCc1cc(=O)n2nc(C3CC3)sc2n1)c1cccc(Cl)c1 | i | -12% | -10% | / | / | i
SMILES | KB-V1 MDR tox | TDP1 cell noCPT | DT40 TDP1 CPT | HT1080 IDH1KD tx | HT1080NT lethal | KB-3-1 cytotox
COC(=O)c1c(C)[nH]c(C(=O)CN(C)CC(=O)Nc2cccc(F)c2)c1C | i | 15µM* | -24% | -2% | -2% | i
O=C(O)CCN(CC(=O)c1ccc(Cl)cc1)S(=O)(=O)c1ccc([N+](=O)[O-])cc1 | i | 1% | 4% | 4% | 5% | i
COc1cc2c(C(=O)N3CCN(c4ccccc4C)CC3)c(C)oc2cc1Br | 5.8µM* | 16µM* | ? | 12% | 5% | ?
O=C(CCCCCn1c(=S)[nH]c2cc3c(cc2c1=O)OCO3)N1CCN(Cc2ccccc2)CC1 | i | -29% | 9.2µM* | -25% | -14% | i
Cc1ccc2c(c1)-c1nc(-c3ccccc3)cc(-c3ccccc3)c1CO2 | i | ? | -29% | / | / | i
Cc1ccc(C)c(Nc2nn3c(=O)c4ccc(C(=O)NCCc5ccccc5)cc4nc3s2)c1 | i | 8.2µM* | 3.7µM* | / | / | i
CCOC(=O)c1sc(NC(=O)/C=C/c2cnn(C)c2C)c(C(=O)OC(C)C)c1C | i | ? | ? | 8% | 14% | i
O=C(O)CCCN1C(=O)c2cccc3cccc(c23)C1=O | i | -12% | 7% | 0% | ? | i
CCOC(=O)c1nc(Nc2ccc(N3CCOCC3)cc2)c2ccccc2n1 | i | ? | ? | 2% | 3% | i
O=C(Cc1ccc(NC2=NC3CS(=O)(=O)CC3S2)cc1)NCCc1ccccc1 (configuration not stated) | i | -4% | 4% | -2% | 1% | i
COc1ccc(NC(=O)CSc2ccc(-c3sc(C)nc3C)nn2)cc1 | ? | ? | -24% | -24% | -15% | i
